Laboratory results taken from PubChem BioAssay (NCI).
Where “and” joins values, the source holds several entries; their conditions need not be identical. Identical values can stand only once. This is part of a sample that, as a whole, favours compounds with a hit. Of some 83,000 tested, about 20% had one in any assay.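 A percent growth of 40 corresponds to 60% growth inhibition; 0 means no net growth; -100 means all cells died. Active threshold: below 10.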 Calls of active or inactive are those of the source.

How the values were obtained:
Experiment in all cases: NCI-60 one-dose screen, 48 h (100 = growth as untreated, 0 = no growth, -100 = all killed)
Conditions in all cases: 10 µM unless noted
[1] = tested on: SR leukemia
[2] = tested on: RPMI-8226 leukemia
[3] = tested on: OVCAR-8 ovarian
[4] = tested on: OVCAR-5 ovarian
[5] = tested on: OVCAR-4 ovarian
[6] = tested on: SK-OV-3 ovarian
[7] = tested on: IGROV1 ovarian
[8] = tested on: OVCAR-3 ovarian
[9] = tested on: HS 578T breast
[10] = tested on: NCI/ADR-RES ovarian
[11] = tested on: T-47D breast
[12] = tested on: MDA-MB-435 melanoma
[13] = tested on: SW-620 colon
[14] = tested on: MCF7 breast
[15] = tested on: HCT-116 colon
[16] = tested on: HCC-2998 colon
[17] = tested on: KM12 colon
[18] = tested on: BT-549 breast

Measured: growth

O=c1[nH]nnc2cc(Cl)ccc12
inactive: [1] 117% and 102% | [2] 112% and 109% | [3] 95.2% and 98.2% | [4] 103% and 96.5% | [5] 124% and 98.8% | [6] 114% and 117% | [7] 104% and 116% | [8] 100% and 123% | [9] 126% and 123% | [10] 106% and 97.5% | [11] 106% and 98.4% | [12] 104% and 102% | [13] 95.3% and 99.8% | [14] 114% and 94.5% | [15] 104% and 103% | [16] 109% and 98.7% | [17] 101% and 102%

O=C1c2cccnc2-c2ncccc21
inactive: [1] 120% [100 µM] | [2] 99.8% [100 µM] | [3] 106% [100 µM] | [4] 122% [100 µM] | [5] 109% [100 µM] | [6] 107% [100 µM] | [7] 113% [100 µM] | [8] 110% [100 µM] | [9] 89.5% [100 µM] | [10] 102% [100 µM] | [11] 98.9% [100 µM] | [18] 104% [100 µM] | [12] 103% [100 µM] | [14] 109% [100 µM] | [15] 107% [100 µM] | [16] 112% [100 µM] | [17] 103% [100 µM]

OCCSc1ccc(Cl)cc1
inactive: [1] 117% and 99.7% | [2] 122% and 84.6% | [3] 111% and 103% | [4] 105% and 91.1% | [5] 104% and 99.9% | [6] 112% and 86.9% | [7] 109% and 93.6% | [8] 124% and 110% | [9] 101% | [10] 108% and 102% | [11] 101% and 72.3% | [12] 103% and 106% | [13] 104% | [14] 106% and 89.3% | [15] 110% and 94.4% | [16] 106% and 108% | [17] 117% and 102%

OCc1cccc(F)c1
inactive: [1] 71.1% | [2] 113% | [3] 85.3% | [4] 70.7% | [5] 113% | [6] 91.7% | [7] 79.6% | [8] 125% | [9] 124% | [10] 76.5% | [11] 94.6% | [12] 98.6% | [13] 50% | [14] 62.1% | [16] 99.4% | [17] 108%

Cc1nc(Nc2ccc(Cl)cc2)c2cnn(-c3ccccc3)c2n1
inactive: [1] 101% | [2] 108% | [3] 104% | [4] 108% | [5] 103% | [6] 116% | [7] 112% | [8] 106% | [9] 97.9% | [10] 98.2% | [11] 101% | [18] 102% | [12] 94.7% | [13] 98.4% | [14] 88.2% | [16] 105% | [17] 106%

O=[N+]([O-])c1cccc2ccc(N/N=C/c3ccccc3O)nc12
active: [7] -10.5%
inactive: [1] 60.4% | [3] 91.9% and 95% | [4] 113% and 116% | [5] 93.3% and 100% | [6] 108% and 111% | [8] 40.5% and 101% | [9] 83.6% and 98.7% | [10] 59% and 106% | [11] 38.1% and 78% | [18] 68.6% and 103% | [12] 101% and 106% | [14] 42.5% and 61.7% | [15] 20.8% and 67.8% | [16] 110% | [17] 86.8% and 84.3%
6.55% (active) and 93.4% (inactive): [2]
